This is part of a sample that, as a whole, favours compounds with a hit. Of some 79,000 tested, about 15% had one in any assay. Unmarked numbers belong to inactive results. Active and inactive are the calls of the source. Cut-off read from the data, not from the text of the source: active = growth inhibition above about 70%; inactive = the rest.
Tests used:
[1] = NCI Yeast Anticancer Drug Screen. Data for the rad50 strain (AID 155);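 note: 0% = growth of vehicle-only cultures of the same strain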; conditions: S. cerevisiae rad50 strain growth inhibition, active compounds read high
Outline: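 Cells are treated with compound, grown, and their growth is then scored against vehicle-only cultures of the same repair-deficient yeast strain.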

[2] = NCI Yeast Anticancer Drug Screen. Data for the mec2-1 strain (AID 157); conditions: S. cerevisiae mec2-1 strain, active compounds read high
Outline: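 Strain: mec2-1 (DNA repair/cell cycle alteration). Compound exposure, then growth measured; inhibition expressed relative to vehicle.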

[3] = NCI Yeast Anticancer Drug Screen. Data for the sgs1 mgt1 strain (AID 161);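 note: 0% = growth of cultures given vehicle only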; conditions: S. cerevisiae sgs1 mgt1 strain, active compounds read high
Outline: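 Inhibition of yeast growth, normalised to vehicle-treated controls, is reported for a strain bearing genetic alterations in DNA damage repair.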

[4] = NCI Yeast Anticancer Drug Screen. Data for the cln2 rad14 strain (AID 165);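 note: 0% = growth equal to vehicle treated cultures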; conditions: S. cerevisiae cln2 rad14 strain, active compounds read high
Outline: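 Compounds are applied to the cln2 rad14 yeast strain, and growth is then compared with that of vehicle-treated cultures to give inhibition.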

[5] = NCI Yeast Anticancer Drug Screen. Data for the bub3 strain (AID 167); conditions: S. cerevisiae bub3 mutant strain, active compounds read high
Outline: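 Part of a panel of yeast mutants defective in DNA damage repair or cell cycle regulation. Each strain is grown with compound, and inhibition is calculated relative to solvent-treated cultures.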

[6] = NCI Yeast Anticancer Drug Screen. Data for the mlh1 rad18 strain (AID 175); conditions: S. cerevisiae mlh1 rad18 strain growth inhibition, active compounds read high
Outline: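 Read-out is yeast growth inhibition, calculated against vehicle-only controls. The compound was applied to a strain engineered with DNA damage repair alterations.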

[7] = at 5.0 µM (retest, dose inferred, filed as 0.5)
[8] = at 50.0 µM (retest, dose inferred, filed as 5.0)

SMILES	growth inhibition [1, 7]	growth inhibition [1, 8]	growth inhibition ([1]; at 50.0 µM)	growth inhibition [2, 7]	growth inhibition [2, 8]	growth inhibition ([2]; at 50.0 µM)	growth inhibition [3, 7]	growth inhibition [3, 8]	growth inhibition ([3]; at 50.0 µM)	growth inhibition [4, 7]	growth inhibition [4, 8]	growth inhibition ([4]; at 50.0 µM)	growth inhibition [5, 7]	growth inhibition [5, 8]	growth inhibition ([5]; at 50.0 µM)	growth inhibition [6, 7]	growth inhibition [6, 8]	growth inhibition ([6]; at 50.0 µM)
CC(C)=CCC(OC(=O)CC(C)C)C1=CC(=O)c2c(O)ccc(O)c2C1=O (stereo unspecified)	-1%	99% (active)	87.3% (active)	1%	99% (active)	89.2% (active)	1%	99% (active)	89.7% (active)	-17%	99% (active)	82.2% (active)	2%	99% (active)	86% (active)	1%	99% (active)	87.4% (active)
Cc1ccc(Sc2ccc(C)cc2[N+](=O)[O-])c([N+](=O)[O-])c1	33%	40%	2.7%	31%	35%	-10.7%	69%	68%	66.2%	39%	37%	20.5%	56%	56%	29.1%	43%	53%	-8.85%
CC(C)c1cccc2sc(NC(=O)C(=O)C(C#N)c3cccc4ccccc34)nc12 (stereo unspecified)	0%	14%	19.2%	3%	15%	-9.55%	2%	10%	0.25%	3%	8%	13.2%	3%	5%	5.05%	3%	9%	12.2%
CC1Cc2cc(O)c(O)cc2-c2cc(O)c(O)cc2CC1C (stereo unspecified)	-6%	86% (active)	72.1% (active)	-11%	89% (active)	83.8% (active)	-9%	75% (active)	80.7% (active)	7%	85% (active)	83.4% (active)	-30%	93% (active)	79.4% (active)	-8%	93% (active)	83.7% (active)
C1=C(c2ccccc2)[P+](c2ccccc2)(c2ccccc2)C=C(c2ccccc2)[P+]1(c1ccccc1)c1ccccc1	87% (active)	98% (active)	99.3% (active)	89% (active)	99% (active)	99.7% (active)	89% (active)	99% (active)	99.2% (active)	44%	98% (active)	98.2% (active)	83% (active)	99% (active)	99.2% (active)	83% (active)	99% (active)	99.2% (active)
Cc1c2ccccc2c(=O)n2c(-c3ccccn3)cccc12	-47%	-14%	46.8%	-20%	-16%	-1.2%	7%	-3%	77.8% (active)	8%	26%	33.1%	-26%	-17%	30.8%	-43%	31%	-6.4%
CC(=O)C1CCC2C3CC(F)C4(O)CC(O)CCC4(C)C3CCC12C (stereo unspecified)	-120%	98% (active)	4.1%	-3%	99% (active)	-1%	-1%	95% (active)	62%	-6%	58%	-9.95%	-4%	33%	85.7% (active)	-20%	99% (active)	32.4%
c1ccc(-c2ccc(-c3ccc(C4=NCCN4)cc3)o2)cc1	13%	91% (active)	95.7% (active)	16%	79% (active)	95% (active)	-1%	51%	96.8% (active)	-21%	70% (active)	89% (active)	4%	86% (active)	95.8% (active)	3%	95% (active)	97.5% (active)
Cc1c(Cl)ccc2c(C(O)CNCc3ccccc3)cc(-c3ccc(Cl)cc3)nc12 (stereo unspecified)	44%	95% (active)	98.5% (active)	58%	95% (active)	91% (active)	66%	92% (active)	97.1% (active)	17%	94% (active)	93.8% (active)	26%	95% (active)	12.1%	59%	95% (active)	96.5% (active)
FC(F)(F)COP1(OCC(F)(F)F)=NP(OCC(F)(F)F)(OCC(F)(F)F)=NP(c2ccccc2)(c2ccccc2)=N1	0%	-4%	25.9%	-1%	-1%	25.4%	3%	-1%	38.1%	2%	-6%	2.45%	-5%	-8%	-3.05%	11%	0%	56.1%
O=C(Nc1cc(Cl)ccc1Oc1cc(Cl)c(Cl)cc1S(=O)(=O)O)Nc1cc(Cl)ccc1Oc1cc(Cl)c(Cl)cc1S(=O)(=O)O	-10%	81% (active)	85% (active)	-3%	73% (active)	87.4% (active)	-13%	79% (active)	84.1% (active)	23%	56%	76% (active)	14%	78% (active)	86% (active)	-4%	91% (active)	85.3% (active)
CCN1CCC(O)(/C=C/c2cccc(C)c2)C(C(=O)/C=C/c2cccc(C)c2)C1 (stereo unspecified)	42%	96% (active)	91% (active)	41%	98% (active)	93% (active)	95% (active)	92% (active)	90.8% (active)	91% (active)	93% (active)	90.2% (active)	95% (active)	96% (active)	88.2% (active)	64%	98% (active)	92.7% (active)
